Screening data from PubChem.
A selection: hits, their analogues and other compounds. The true share with any hit is near 1.4%.
PfHsp40 yeast: restores yeast growth despite PfHsp40 toxicity; AID 504582; 340,000 compounds, 0.68% hits; S. cerevisiae expressing PfHsp40, growth rescue, ATP luminescence; growth rescue, % at 12.5 µM; in the data active means growth rescue above about 28%, passing the limit was not always enough; inconclusive means no clear call, values can overlap the other calls;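 further: yeast W303a lacking pdr1 and pdr3 grown in galactose medium; growth measured after three days at 30 °C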
Y pestis TopoI: Y. pestis Topo-I inhibition via cleavage products. 360,000 compounds, 0.064% hits. activity, % at 10 µM. Y. pestis Topo-I cleavage product accumulation, plate reader. AID 504884; in the data active means activity above about 50%, passing the limit was not always enough; inconclusive means no clear call, values can overlap the other calls
BJeLR viability: BJeLR cell viability loss. BJeLR (HRASV12) viability, CellTiter-Glo ATP luminescence, 48 h. inhibition, % (no concentration beside the values). 300,000 compounds, 0.17% hits; in the data active means inhibition above about 50%; inconclusive means no clear call, values can overlap the other calls
RN4220 kill: S. aureus RN4220 growth inhibition. OD600, 16 h. inhibition, % (concentration not given with the values). 330,000 compounds, 0.33% hits; in the data active means inhibition above about 85%;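 further: plate controls were untreated cells for no effect and reference antibiotic for full effect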
Sa ugtP lethal: compounds lethal to S. aureus RN4220 ugtP deletion mutant | growth inhibition, % (concentration not given with the values) | OD600 growth, 16 h | 330,000 compounds, 0.54% hits | AID 1259309; in the data active means growth inhibition above about 68%;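 further: plate controls were untreated wells for no effect and antibiotic for full effect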
PrP 5UTR inh: inhibition of PrP 5' UTR reporter expression. cell-based PrP 5' UTR mRNA reporter, plate reader. inhibition, % (no concentration beside the values). 340,000 compounds, 0.35% hits. AID 488862; in the data active means inhibition above about 52%; further: 0 = median of the neutral control wells
* hit, by the source's call; ? = inconclusive; / = no result given.

SMILES	PfHsp40 yeast	Y pestis TopoI	BJeLR viability	RN4220 kill	Sa ugtP lethal	PrP 5UTR inh
CC1=C(C(=O)O)N2C(=O)C(NC(=O)c3nn(C)c(C)c3Cl)C2SC1 (stereo not drawn)	1	-3	3	19	23	1
COC(=O)c1cc(NCc2ccccc2F)ccc1N1CCOCC1	-1	-3	/	5	12	-4
CC(=O)OC1C[C@@]2(C)C(CC(O)C3[C@@]4(C)CCC(O)C(C)C4CC[C@@]32C)C1=C(CCC=C(C)C)C(=O)O (stereo partly drawn)	/	/	/	100*	100*	/
C#CCOCCOCCOCCNc1nc(N2CCN(C(=O)C(CCCCN)n3cc(C(N)CO)nn3)CC2)nc(N2CCN(C(=O)C(CCCCN)n3cc(C(N)CC(C)C)nn3)CC2)n1 (stereo not drawn)	/	/	/	5	3	/
O=S(=O)(Nc1ccccc1)c1ccc(Oc2ncc(C(F)(F)F)cc2Cl)cc1	282*	15	-1	-7	4	-4
C[C@H](NS(=O)(=O)c1c(Cl)cccc1Cl)C(=O)NNC(=O)COc1ccccc1F	50*	2	/	3	0	1
C=CCn1c(C)cc(C2=NNC(=Nc3ccc(C)cc3)SC2)c1C	-1	0	1	7	4	-22
C[C@]12CCC3C(CC[C@H]4C[C@@H](O)CC[C@]34C)[C@H]1CC[C@H]2O (stereo partly drawn)	6	2	/	9	5	-20
C/C(=N/NC(=O)c1cc2ccccc2cc1O)c1ccco1	77*	-8	7	/	/	-51
O=C(O)c1cccc(Cn2c(Cl)c(C=NNC(=O)c3cc4ccccc4cc3O)sc2=O)c1	/	/	/	11	9	/
CC(=O)NC(c1ccc(C)cc1)c1cc([N+](=O)[O-])c2cccnc2c1O (stereo not drawn)	221*	-5	15	64	64	-23
CN(C)CCN1C(=O)C(=O)C(=C(O)c2ccc(OCc3ccccc3)cc2)C1c1ccncc1 (stereo not drawn)	/	/	/	4	-3	/
COc1cc(CCCN2CCNCC2CC2CCCCC2)cc(OC)c1OC (stereo not drawn)	/	/	/	3	-1	/
Cc1nc(C)n(C(C)CNC(=O)c2ccccc2)n1 (stereo not drawn)	-1	2	9	3	6	-16
COc1ccc(CS(=O)(=O)/C(Cl)=C(/Cl)C(=O)Nc2ccc(OC)nc2)cc1	0	5	-29	26	100*	48
CC(C)(C)OC(=O)NCCCCC(NC(=O)c1nc[nH]c1C(=O)N1CCN(c2ccccc2)CC1)C(=O)OC(C)(C)C (stereo not drawn)	/	/	/	5	1	/
Cc1ccc2[nH]c(=O)c(CN(Cc3ccco3)C(=O)c3cccs3)cc2c1	/	/	5	-12	-4	/
Cc1ccc(S(=O)(=O)Nc2ccc(O)c3cccnc23)cc1	12	5	-7	2	6	-19
CCOc1ccc(N/N=C(/C#N)C(N)=O)cc1	363*	-1	-6	/	/	-36
Cc1ccc(S(=O)c2snnc2C)cc1 (stereo not drawn)	-2	5	-8	2	1	-20
CCOC1OC(C(=O)O)=CC(C)C1CCCO (stereo not drawn)	/	/	/	0	-1	/
C(=N\Nc1nc2ccccc2[nH]1)/c1ccc2ncccc2c1	-2	1	88*	/	/	-17
Fc1ccc(Nc2nc(N/N=C/c3ccco3)nc(N3CCCCC3)n2)cc1	102*	13	1	/	/	-11
O=c1c2ccccc2nc(/C=C/c2ccc([N+](=O)[O-])o2)n1CCCO	0	-9	52*	114*	99*	1
COc1ccc(CCNC(=O)COC(=O)c2ccc([N+](=O)[O-])o2)cc1	123*	2	/	5	7	-21
SMILES	PfHsp40 yeast	Y pestis TopoI	BJeLR viability	RN4220 kill	Sa ugtP lethal	PrP 5UTR inh
Clc1ccccc1CSc1nnc([C@@H]2CCCN2)o1	-2	-1	-4	4	10	-10
COc1ccc(-c2c(C3C4C=CCC[C@@]4(C)C(=O)N3Cc3ccccc3)ccc3ccccc23)cc1OC (stereo partly drawn)	/	/	/	-14	-7	/
Cc1onc(-c2c(F)cccc2Cl)c1C(=O)NC1CC1	-2	-3	1	-2	0	-15
Cc1cc(C)c2nc(NC(=O)c3ccc([N+](=O)[O-])o3)sc2c1	-3	-7	-13	8	99*	-28
Nc1nc(CCl)nc(Nc2cccc3ccccc23)n1	/	3	125*	5	8	/
Cc1cc(C)n(CC(=O)NC2C(=O)N3C(C(=O)O)=C(CSc4nnc(C)s4)CSC23)n1 (stereo not drawn)	-1	-7	/	100*	100*	-25
Cc1cnc(NC(=O)CCNC(=O)c2ccccc2Cl)s1	-2	4	4	7	11	-12
COc1ccc(-c2oc3c4c(cc(OC)c3c(=O)c2CC=C(C)C)OC(C)(C)C=C4)c(OC)c1	/	/	-4	-2	7	/
COc1ccc(-c2cc(=O)oc3c(C)c(O)c(CN(C)C)cc23)cc1	45*	-9	/	7	1	-3
Oc1c(CN2CCc3ccccc3C2)cc(Cl)c2cccnc12	282*	-5	65*	4	-3	22
O=C(Cc1ccc(Cl)cc1)c1c[nH]c(C(=O)NCc2cccnc2)c1	0	3	78*	0	-14	-9
COc1ccc(-c2nnc(NC(=O)c3ccc(S(=O)(=O)N(C)CC4CCCO4)cc3)o2)c(OC)c1 (stereo not drawn)	4	12	-1	-7	100*	-22
CC(=NNc1ccc2nncn2n1)c1ccccn1	/	/	/	5	-10	/
NS(=O)(=O)c1ccc(N2N=C(c3ccc(Br)cc3)CC2c2ccc(F)cc2)cc1 (stereo not drawn)	-1	22	4	98*	45	-33
Cc1cccc(C(=O)N(Cc2nc3ccccc3c(=O)[nH]2)C2CCCC2)c1	0	23	-13	6	-1	-34
CC(=O)Nc1nc(-c2cccs2)cs1	0	-8	2	8	9	-3
COc1cc(SSc2cc(OC)cc([N+](=O)[O-])c2N)c(N)c([N+](=O)[O-])c1	-1	-9	0	38	87*	-16
CCC[n+]1c(C)sc2c3c(ccc21)CCCC3	0	-16	/	97*	95*	-10
CCCCn1c(=O)c(C(=O)Nc2cnccn2)c(O)c2ccccc21	0	-1	-11	68	83*	-35
CCc1ccc2c(c1)C1(NN=C(c3ccc(C)cc3)S1)C(=O)N2 (stereo not drawn)	5	6	4	46	44	13
